Measured values from PubChem BioAssay AID2536 (National Center for Advancing Translational Sciences (NCATS), 2010).

The compounds below were run against Pyruvate kinase PKM (Homo sapiens) (UniProt P14618) (assay: Secondary Concentration-Response Assay for Activators of Human Muscle isoform 1 Pyruvate Kinase: for Probe SAR). Details: purified hPK-M1, ATP production, Kinase-Glo luminescence; active = well fitted curve in the direction sought with a large enough effect; inactive = no such curve, though single readings can be large or run the other way.
Pyruvate kinase PKM (Homo sapiens), sequence (P14618 whole entry, looked up, canonical isoform): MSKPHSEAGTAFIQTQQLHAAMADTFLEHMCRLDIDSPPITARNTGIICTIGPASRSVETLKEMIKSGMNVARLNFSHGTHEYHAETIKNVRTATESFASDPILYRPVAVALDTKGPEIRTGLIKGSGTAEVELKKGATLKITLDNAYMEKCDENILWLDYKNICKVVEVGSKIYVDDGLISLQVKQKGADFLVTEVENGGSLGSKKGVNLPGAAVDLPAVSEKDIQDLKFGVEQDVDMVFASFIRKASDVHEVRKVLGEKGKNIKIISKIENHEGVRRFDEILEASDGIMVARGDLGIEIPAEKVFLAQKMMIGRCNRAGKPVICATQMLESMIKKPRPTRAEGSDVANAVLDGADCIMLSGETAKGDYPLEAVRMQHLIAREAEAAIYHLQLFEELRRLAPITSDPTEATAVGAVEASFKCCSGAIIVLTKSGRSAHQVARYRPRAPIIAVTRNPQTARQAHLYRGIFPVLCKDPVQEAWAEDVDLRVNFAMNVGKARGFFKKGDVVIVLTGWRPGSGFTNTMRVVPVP
From the text: NIH Chemical Genomics Center [NCGC]
Matthew G. Vander Heiden, M.D., Ph.D. [Harvard Medical School, 77 Avenue Louis Pasteur, Boston, MA 02115]
Human pyruvate kinase […] (hPK-M1) enzyme was supplied as a highly purified (>95% pure) preparation from Harvard Medical School and assayed for its ability to generate ATP from ADP using phosphoenolpyruvate (PEP) as a substrate. ATP generation was detected in a coupled reaction by luciferase-mediated luminescence, an ATP-dependent process. Pyruvate kinase substrates, PEP and ADP, were present in the assay at Km and approximately 10-fold below Km respectively. The enzyme was assayed at an intermediate level of activity to screen for both inhibitors and activators.
NCGC Assay Protocol Summary for M1-isoform:
Three uL of substrate mix (at r.t.) in assay buffer (50 mM Imidazole pH7.2, 50 mM KCl, 7 mM MgCl2, 0.01% Tween 20, 0.05% BSA) was dispensed into white solid bottom 1,536 well microtiter plates so that the final concentrations of substrates in the assay were 0.1 mM ADP and 0.5 mM PEP. 23 nL of compound were delivered by a pin tool and 1 uL of enzyme mix (final concentration of 1 nM) in assay buffer (4 degree Celsius) was added. Plates were incubated at room temperature for 1 hour. Two uL of detection mix (Kinase-Glo, Promega; at 4 degree Celsius protected from light) was added and luminescence read by a ViewLux (Perkin Elmer) at 1 second exposure/plate. Data were normalized to the uninhibited (row 31). Additionally, a no enzyme and 5-fold enzyme control was dispensed in row 32, split equally between the two conditions.

Max response, inactive:
CNc1cc2c(cc1S(=O)(=O)Nc1ccc(C)c(C)c1)CCC(=O)N2 -0.656%
O=C1CCc2cc(S(=O)(=O)Nc3cccc(Oc4ccccc4)c3)ccc2N1 -2.73%
O=C1CCc2cc(S(=O)(=O)Nc3cccc(Br)c3)ccc2N1 -2.97%
Cc1c(Cl)cccc1NS(=O)(=O)c1cc2c(cc1Cl)CCC(=O)N2 0.521%
O=C1CCc2cc([S+](=O)([O-])NC3CCOCC3)ccc2N1 -5.17%
O=C1CCc2cc(S(=O)(=O)Nc3ccc(F)c(Cl)c3)ccc2N1 -1.6%
Cc1ccc(NS(=O)(=O)c2ccc3c(c2)CCC(=O)N3)cc1F 0.0639%
O=C1CCc2cc(S(=O)(=O)Nc3ccc4ncccc4c3)ccc2N1 -1.75%
COc1cccc(Cn2ncc3c4sc(S(C)=O)cc4n(C)c3c2=O)c1 (stereo not given) 3.1%
Cc1ccc(NS(=O)(=O)c2cc3c(cc2N2CCC2)NC(=O)CC3)cc1C -7.63%
CCNc1cccc(S(=O)(=O)N2CCCN(S(=O)(=O)c3ccc4c(c3)OCCO4)CC2)c1 8.55%
Cc1ccc(NS(=O)(=O)c2cc3c(cc2C)OCC(=O)N3)cc1C 2.47%
Cc1ccc(NS(=O)(=O)c2ccc3c(c2)CC(=O)N3)cc1C 23.4%
O=C1CCc2cc(S(=O)(=O)Nc3cc(F)cc(Cl)c3)c(F)cc2N1 1.25%
Cc1ccc(NS(=O)(=O)c2ccc3c(c2)N(C)C(=O)CO3)cc1C 1.15%
CSc1cc2c(s1)c1cnn(Cc3cccc(N)c3)c(=O)c1n2C 7.82%
Cc1ccc(NS(=O)(=O)c2cc3c(cc2Cl)NC(=O)C3)cc1C 2.96%
COc1cccc(Cn2ncc3c4sc(SC)cc4n(C)c3c2=O)c1 13.2%
Cc1ccc(Cl)cc1NS(=O)(=O)c1cc2c(cc1F)NC(=O)CC2 -4.17%
O=C1CCc2cc(Cl)c(S(=O)(=O)Nc3ccc(Cl)c(Cl)c3)cc2N1 1.66%
O=C1CCc2cc(S(=O)(=O)Nc3ccc(Cl)c(Cl)c3)c(F)cc2N1 2.68%
Cc1c(Cl)cccc1NS(=O)(=O)c1cc2c(cc1F)NC(=O)CC2 0.151%
Cc1ccc(NS(=O)(=O)c2ccc3c(c2)C(Cl)(Cl)C(=O)N3)cc1C 0.115%
CC(=O)N1c2ccc(S(=O)(=O)Nc3ccc(C)c(C)c3)cc2CC1C (stereo not given) 13.1%
N#Cc1cccc(NS(=O)(=O)c2ccc3c(c2)CCC(=O)N3)c1 -2.21%
Cn1c2cc(S(C)=O)sc2c2cnn(Cc3cccc(N)c3)c(=O)c21 (stereo not given) 2.91%
CN(C)c1cccc(S(=O)(=O)N2CCCN(S(=O)(=O)c3ccc4c(c3)OCCO4)CC2)c1 1.92%
O=C1CCc2cc(S(=O)(=O)Nc3ccc(Cl)c(Cl)c3)ccc2N1 4.63%
Cc1cc2c(s1)c1cnn(Cc3cc(F)c(F)cc3F)c(=O)c1n2C -8.12%
Cc1ccc(N(C)S(=O)(=O)c2ccc3c(c2)CCC(=O)N3)cc1C 0.78%
CC(C)Nc1cccc(S(=O)(=O)N2CCCN(S(=O)(=O)c3ccc4c(c3)OCCO4)CC2)c1 4.41%
Cc1ccc(N[S+](=O)([O-])c2cc3c(cc2CCc2ccccc2)NC(=O)CO3)cc1C -3.27%
Cc1ccc(Cl)cc1NS(=O)(=O)c1cc2c(cc1Cl)CCC(=O)N2 1.5%
Cc1ccc(NS(=O)(=O)c2cc3c(cc2F)NC(=O)CC3)cc1Cl 4.95%
Cc1cc2c(s1)c1cnn(Cc3cc(F)ccc3F)c(=O)c1n2C 4.73%
Cc1cc(NS(=O)(=O)c2ccc3c(c2)CCC(=O)N3)ccc1F 2.58%
Cc1cc2c(s1)c1cnn(Cc3c(Cl)ccc(C)c3F)c(=O)c1n2C 4.91%
O=S(=O)(c1ccc2c(c1)OCCO2)N1CCN(S(=O)(=O)c2c(F)cccc2F)CC1 -8.27%
Cc1cc2c(s1)c1cnn(Cc3ccccc3F)c(=O)c1n2C -9.51%
Cc1ccc(NS(=O)(=O)c2ccc3c(c2)CCC(=O)N3)cc1C -6.39%
